Source: PubChem BioAssay (National Center for Advancing Translational Sciences (NCATS))
Rows were chosen to be rich in hits. Some 6% of all compounds tested hit in one or more screens of this group.
D1 ag – human D1 receptor agonism; P21728; HEK293 T-REx D1 cells, calcium flux, agonist mode; activation, % at 2 µM; hit rate 1% among 360,000; in the data active = activation above about 30%
Target sequence (P21728 whole entry, looked up): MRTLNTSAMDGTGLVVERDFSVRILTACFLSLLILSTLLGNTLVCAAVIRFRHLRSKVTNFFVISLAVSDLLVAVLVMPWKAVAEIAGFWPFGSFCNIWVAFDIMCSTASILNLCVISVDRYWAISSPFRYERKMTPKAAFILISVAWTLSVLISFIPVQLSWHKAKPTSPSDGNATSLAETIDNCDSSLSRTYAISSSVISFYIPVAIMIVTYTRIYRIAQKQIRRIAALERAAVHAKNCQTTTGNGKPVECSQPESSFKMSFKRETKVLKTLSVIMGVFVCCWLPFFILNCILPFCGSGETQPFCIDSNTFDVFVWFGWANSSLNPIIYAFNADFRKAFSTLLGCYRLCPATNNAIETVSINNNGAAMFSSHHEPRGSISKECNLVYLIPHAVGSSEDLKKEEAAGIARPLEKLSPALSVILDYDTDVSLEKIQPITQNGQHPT
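Tetracycline-induced HEK293 TREx D1 cells, force-coupled to calcium signalling, were dye-loaded with a no-wash calcium kit. Compound was pin-added after a 10 s baseline. Fluorescence was read kinetically at 1 cycle/s for 180 s, with calcium rises flagged as agonism.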
D3 ag – agonists of human D3 dopamine receptor; D3R DiscoveRx beta-arrestin cells, luminescence, 90 min; hit rate 0.58% among 410,000; P35462; max activation, %; in the data active = max activation above about 30%
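Agonist mode: compounds and dopamine controls were applied to plated cells for 90 min at 37 degrees C after an overnight attachment at 1500 cells/well. Luminescent read-out followed 30 - 60 minutes at room temperature with DiscoveRx detection reagent.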
DRD3 antagonist – D3 dopamine receptor (human) antagonism; P35462; D3R cells, DiscoveRx beta-arrestin luminescence, antagonist mode; active compounds read low; max response, negative = inhibition, %; hit rate 2.5% among 360,000; AID 652054; in the data active = max response below about -50%; inconclusive = no clear call, values can overlap the other calls
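Cells expressing the human receptor were seeded at 1500 cells/well, incubated overnight at 37 degrees C in 5% CO2, then exposed to library compounds with dopamine controls for 90 minutes at 37 degrees C before luminescent detection.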
D1 PAM – human D1 dopamine receptor positive modulation. P21728. HEK293 TREx D1 cells, calcium flux, dopamine EC20 potentiation. potentiation, % at 10 µM. hit rate 0.036% among 360,000. AID 504651; in the data active = potentiation above about 30%
D1 antagonist – blocks dopamine activation of the human D1 receptor | P21728 | hit rate 3.2% among 360,000 | HEK293 TREx D1 cells, calcium flux, dopamine EC80; active compounds read low | activity change, negative = inhibition, % at 10 µM | AID 504652; in the data active = activity change below about -30%
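Inducible Hek293 Trex D1 cells (tetracycline, overnight, 30 C). Calcium dye 30–90 min RT. Antagonist mode: EC80 dopamine added after 180 s compound read.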
BCR signal inh – blocks chronic active B-cell receptor signaling | hit rate 0.05% among 340,000 | Potency, µM (titrated, usually from 46.1 µM), most hits filed as inhibitors | ABC-DLBCL IkBa-CBG/CBR reporter, luminescence ratio, 4 h; active = well fitted inhibition curve with a large enough effect in the signal ratio, with a control signal flat, not every such curve was filed as active; inconclusive = small, poorly fitted or top-dose-only effect, or effect the other way, or a change in a side signal; the % refers to the signal ratio
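Compounds up to 46 uM were incubated four hours with TMD8 cells whose green CBG68 luciferase is fused to IkappaBalpha; red CBR luminescence normalised the signal, and concentration-effect curves were fitted to fusion, red and ratio data.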
Of the large screens only hits and unclear results are named; the others gave an inactive call.

CC(C)(C)OC(=O)NC1CC2CCCC(C1)N2Cc1ccccc1 (stereo not given)	DRD3 antagonist -85
Clc1c(CSc2nc3ccccc3o2)nc2ccccn12	D1 antagonist -39, BCR signal inh inconclusive
CCOc1ccc(-n2c(C)nc3cc(C(=O)NCCCN4CCOCC4)ccc32)cc1	D1 antagonist -52
COc1cccc(N2CCN(C(=O)c3ccc4c(=O)n(CCc5ccccc5)c(=O)[nH]c4c3)CC2)c1	none (no result: DRD3 antagonist, BCR signal inh)
CC(=O)Nc1ccc(NC(=O)COC(=O)/C=C/c2ccc3c(c2)OCO3)cc1	none (no result: D1 PAM)
O=C(COc1ccc2ccc(=O)oc2c1)Nc1ccc(N2CCCCC2)cc1	none
CNCc1c(OCc2ccc(F)cc2)ccc2ccccc12	DRD3 antagonist -60.7, D1 antagonist -33.1, BCR signal inh inconclusive
CCN(CC)c1cc(C)c2cc(NC(=O)c3ccc(Br)o3)ccc2n1	D1 antagonist -55, BCR signal inh inconclusive
Cc1ccc(C)c(NC(=O)Cn2c(=O)n(CC(=O)NCCc3ccccc3)c(=O)c3ccccc32)c1	none (no result: DRD3 antagonist, BCR signal inh)
O=C(NCCCCNCCCNC(=O)c1ccccc1)c1ccccc1	DRD3 antagonist -50.7 (no result: D1 ag, D1 PAM, D1 antagonist)
CSc1sccc1/C=N/NC(=O)c1ccncc1	none
CCCCc1ccc(C2C(C#N)=C(N)SC(N)=C2C#N)s1	D1 ag 63, D1 antagonist -67 (no result: D3 ag, DRD3 antagonist)
CC1CCCN(C(=O)C2CCN(S(=O)(=O)c3cccc4nsnc34)CC2)C1 (stereo not given)	none
O=C(NCc1ccc(F)cc1)c1ccc(CSc2nc3ccncc3n2Cc2ccc(F)cc2)cc1	none (no result: DRD3 antagonist, BCR signal inh)
COc1ccc(OC)c(/C=C/C(=O)N2CCCc3ccccc32)c1	BCR signal inh inconclusive
CCN(C(=O)CSc1nc(-c2ccc(C(C)C)cc2)no1)c1cccc(C)c1	none (no result: DRD3 antagonist, BCR signal inh)
COc1ccc(C2CCCN2CC(O)COc2ccccc2C(C)C)cc1 (stereo not given)	DRD3 antagonist inconclusive, D1 antagonist -30
COc1ccc(N2C(N)=C(C#N)C(c3cc(CN4CCOCC4)cs3)C3=C2CCCC3=O)cc1 (stereo not given)	none (no result: DRD3 antagonist)
Cc1cccc(NC(=S)NNC(=O)c2ccccc2OC(F)F)c1	DRD3 antagonist inconclusive, D1 antagonist -40, BCR signal inh inconclusive
O=S(=O)(c1ccc2c(c1)OCCO2)N1CCN(Cc2ccc3c(c2)OCO3)CC1	DRD3 antagonist -50, BCR signal inh inconclusive
COc1ccc(-c2oc3ccc(-c4ccc5c(c4)OCO5)cc3c2C#CC2(O)CCCCC2)cc1	none (no result: D1 ag, D1 PAM, D1 antagonist, BCR signal inh)
O=C(/C=C\c1ccc2c(c1)OCO2)NC1CC(=O)N(c2cccc(F)c2)C1 (stereo not given)	none (no result: DRD3 antagonist, D1 antagonist)
CCOc1ccc(NC(=O)c2c[nH]n3c(=O)cc(C4CCN(C(=O)OC(C)(C)C)CC4)nc23)cc1	D1 antagonist -32
O=c1oc(CCCO)cc2ccc(C#Cc3ccsc3)cc12	BCR signal inh inconclusive (no result: D1 antagonist)
COC(=O)C(NS(=O)(=O)c1ccc(NC(C)=O)cc1)C(C)C (stereo not given)	DRD3 antagonist -74 (no result: D1 ag, D1 PAM, D1 antagonist)
CCOc1ccc(S(=O)(=O)Nc2cc(SCC(=O)O)c(O)c3ccccc23)cc1	DRD3 antagonist -50.6, BCR signal inh inconclusive
Oc1c(Br)cc(Cl)cc1C=Nc1ccc(N2CCOCC2)cc1	none
CSc1ccc(CCNC(=O)c2ccc(CS(=O)(=O)c3ccc(Br)cc3)o2)cc1	BCR signal inh inconclusive (no result: DRD3 antagonist)
O=C(N/N=C/c1c[nH]c2ccccc12)c1cccc([N+](=O)[O-])c1	DRD3 antagonist inconclusive
O=[N+]([O-])c1ccccc1/C=C/CN1CCN(Cc2ccc3c(c2)OCO3)CC1	DRD3 antagonist -79
COc1ccc(Br)cc1CN1C(=O)NC2(CCCCCC2)C1=O	D1 ag 31, D1 antagonist -33 (no result: D1 PAM)
CSc1nc(=O)[nH]nc1Sc1ccccc1	DRD3 antagonist inconclusive (no result: D1 ag, D1 PAM, D1 antagonist, BCR signal inh)
CCC1Nc2ncnc(N3CCOCC3)c2N(Cc2ccccc2)C1=O (stereo not given)	none
C=C(CN(C)C)C(=O)c1ccc(C)cc1C	DRD3 antagonist -88 (no result: D1 ag, D1 PAM, D1 antagonist, BCR signal inh)
O=C(Nc1ccc(Oc2ccc(Br)cc2)cc1)C1=CC=CN2CCS(=O)(=O)N=C12	D1 antagonist -48, BCR signal inh inconclusive
COc1ccccc1OCCNC(=O)CCNC(=O)c1ccccc1OC	none
O=C(CN1CCN(S(=O)(=O)c2ccccc2)CC1)Nc1ccc2c(c1)OCO2	D1 antagonist -32
COc1ccccc1NC(=S)NNC(=O)c1ccccc1Br	D1 antagonist -80, BCR signal inh inconclusive
COc1ccc(C2C(C#N)=C(N)Oc3n[nH]c(C)c32)cc1Cn1nnc2ccccc21 (stereo not given)	DRD3 antagonist -61.5
Cc1cc(C)n(-c2nnc(Nc3ccc(C)c(Cl)c3)c3ccccc23)n1	D1 antagonist -40 (no result: DRD3 antagonist, BCR signal inh)
CCN(CC)c1ccc2cc(S(=O)(=O)c3ccc(C)cc3)c(=O)oc2c1	D1 ag 119.6
Cc1nc(/C(N)=N/OC(=O)c2ccc(Cl)cc2)c(C(F)(F)F)o1	D1 antagonist -34.9, BCR signal inh inconclusive
Cc1ccc(N/C(N)=N/c2nc3c(c(=O)[nH]2)CCCC3)c(C)c1	DRD3 antagonist inconclusive, BCR signal inh inconclusive
CC(Oc1ccc(C(C)(C)C)cc1)c1ccnc2nc(/N=C/N(C)C)nn12 (stereo not given)	D1 ag 46.4
CCC(=O)N1Cc2cc(C(=O)NCC(F)(F)F)nc(-c3cccc(-c4cncnc4)c3)c2[C@H]1CCO	none (no result: D1 ag, D1 PAM, D1 antagonist, BCR signal inh)
CCCc1cc(=O)oc2cc(C)cc(OCC(=O)NC3CCN(Cc4ccccc4)CC3)c12	none
CCOc1ccc(/C=C2\SC(=S)N(CC(=O)NCCCN3CCOCC3)C2=O)cc1	none
CCCN(CCC)CCNC(=O)CCC(=O)Nc1ccc2nc(N3CCOCC3)cc(C)c2c1	DRD3 antagonist -65.8
O=C(CCN1CCOCC1)c1ccc(Br)cc1	BCR signal inh inconclusive
Cc1ccc(C(=O)O)cc1N1CCCC1=O	DRD3 antagonist -51
CCOC(=O)c1ccc(CN(Cc2ccccc2C)S(=O)(=O)c2ccc(F)c(C(=O)Nc3cccc(OC)c3)c2)cc1	none (no result: DRD3 antagonist)
Cc1ccc2occ(CC(=O)N(Cc3ccc(Cl)cc3)Cc3ccco3)c2c1	D1 ag 90.1 (no result: DRD3 antagonist, BCR signal inh)
COC(=O)c1ccc(N2CCN(CC(=O)c3ccc(C)cc3)CC2)c([N+](=O)[O-])c1	none (no result: D1 ag, D1 PAM, D1 antagonist, BCR signal inh)
O=C(c1ccc(F)cc1)C1CCN(CCn2c(=S)[nH]c3ccccc3c2=O)CC1	D1 antagonist -79 (no result: DRD3 antagonist)
O=C1Nc2ccc(Cl)cc2C(=O)C1(F)c1ccccc1 (stereo not given)	D3 ag 37, BCR signal inh inconclusive
